# Experimental data as given in the supplement of paper PMC12282887.
# ± gives the standard deviation of the averaged measurements.
# Columns and labels:
# Assay in all cases: promoter activity interaction Z-score (Lux/OD deviation from empty-vector control); higher = stronger promoter induction by the compound
# [1] = test system: E. coli BW25113 acrABp lux reporter
# How it was run: (§1)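 Low-copy luxCDABE promoter reporters were carried by E. coli BW25113, either wild type or lacking one of three genes, grown in 40 µl LB Lennox in 384-well plates at 37°C. Each compound was run at four 1:2 dilutions in biological duplicates, with OD600 and luminescence read every 30 min for 12 h. Integration used 0–8 h for wild type and 1–9 h for deletion strains, and wells under 10% of the median growth value were removed. Luminescence normalised to growth was fitted against a control, and the Z-transformed residual is the score.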
# [2] = test system: E. coli BW25113 marRABp lux reporter
# How it was run: as §1
# [3] = test system: E. coli BW25113 micFp lux reporter
# How it was run: as §1
# [4] = test system: E. coli BW25113 ompFp lux reporter
# How it was run: as §1
# [5] = test system: E. coli BW25113 robp lux reporter
# How it was run: as §1
# [6] = test system: E. coli BW25113 soxSp lux reporter
# How it was run: as §1
# [7] = test system: E. coli BW25113 tolCp lux reporter
# How it was run: as §1
# [8] = 14.6 µg/ml, genetic background: wild type
# [9] = 14.6 µg/ml, genetic background: ΔmarA
# [10] = 14.6 µg/ml, genetic background: Δrob
# [11] = 14.6 µg/ml, genetic background: ΔsoxS
# [12] = 29.3 µg/ml, genetic background: wild type
# [13] = 29.3 µg/ml, genetic background: ΔmarA
# [14] = 29.3 µg/ml, genetic background: Δrob
# [15] = 29.3 µg/ml, genetic background: ΔsoxS
# [16] = 58.6 µg/ml, genetic background: wild type
# [17] = 58.6 µg/ml, genetic background: ΔmarA
# [18] = 58.6 µg/ml, genetic background: Δrob
# [19] = 58.6 µg/ml, genetic background: ΔsoxS
# [20] = 117.2 µg/ml, genetic background: wild type
# [21] = 117.2 µg/ml, genetic background: ΔmarA
# [22] = 117.2 µg/ml, genetic background: Δrob
# [23] = 117.2 µg/ml, genetic background: ΔsoxS
structure (smiles),measurement,setting,value
c1ccc2[nH]ccc2c1 [Indole],promoter activity interaction Z-score,[1]; [8],0.275 ± 0.27
same,promoter activity interaction Z-score,[1]; [9],0.599 ± 0.24
same,promoter activity interaction Z-score,[1]; [10],0.275 ± 0.17
same,promoter activity interaction Z-score,[1]; [11],0.000826 ± 0.08
same,promoter activity interaction Z-score,[1]; [12],0.165 ± 0.071
same,promoter activity interaction Z-score,[1]; [13],0.0409 ± 0.28
same,promoter activity interaction Z-score,[1]; [14],0.281 ± 0.18
same,promoter activity interaction Z-score,[1]; [15],0.463 ± 0.32
same,promoter activity interaction Z-score,[1]; [16],-0.112 ± 0.29
same,promoter activity interaction Z-score,[1]; [17],0.00303 ± 0.77
same,promoter activity interaction Z-score,[1]; [18],-0.21 ± 0.23
same,promoter activity interaction Z-score,[1]; [19],-0.312 ± 0.055
same,promoter activity interaction Z-score,[1]; [20],0.167 ± 0.52
same,promoter activity interaction Z-score,[1]; [21],-0.375 ± 0.025
same,promoter activity interaction Z-score,[1]; [22],-0.278 ± 0.012
same,promoter activity interaction Z-score,[1]; [23],0.0661 ± 0.25
same,promoter activity interaction Z-score,[2]; [8],0.304 ± 0.29
same,promoter activity interaction Z-score,[2]; [9],0.3765 ± 0.00083
same,promoter activity interaction Z-score,[2]; [10],0.103 ± 0.22
same,promoter activity interaction Z-score,[2]; [11],0.259 ± 0.025
same,promoter activity interaction Z-score,[2]; [12],0.16 ± 0.016
same,promoter activity interaction Z-score,[2]; [13],0.41 ± 0.022
same,promoter activity interaction Z-score,[2]; [14],0.118 ± 0.27
same,promoter activity interaction Z-score,[2]; [15],0.258 ± 0.2
same,promoter activity interaction Z-score,[2]; [16],0.085 ± 0.049
same,promoter activity interaction Z-score,[2]; [17],-0.158 ± 0.041
same,promoter activity interaction Z-score,[2]; [18],-0.0769 ± 0.035
same,promoter activity interaction Z-score,[2]; [19],-0.0326 ± 0.017
same,promoter activity interaction Z-score,[2]; [20],0.965 ± 0.34
same,promoter activity interaction Z-score,[2]; [21],0.558 ± 0.15
same,promoter activity interaction Z-score,[2]; [22],0.0948 ± 0.28
same,promoter activity interaction Z-score,[2]; [23],0.629 ± 0.47
same,promoter activity interaction Z-score,[3]; [8],-0.0516 ± 0.12
same,promoter activity interaction Z-score,[3]; [9],0.0327 ± 0.011
same,promoter activity interaction Z-score,[3]; [10],0.00243 ± 0.044
same,promoter activity interaction Z-score,[3]; [11],0.0247 ± 0.094
same,promoter activity interaction Z-score,[3]; [12],-0.0146 ± 0.021
same,promoter activity interaction Z-score,[3]; [13],-0.0163 ± 0.074
same,promoter activity interaction Z-score,[3]; [14],0.00613 ± 0.19
same,promoter activity interaction Z-score,[3]; [15],0.586 ± 0.069
same,promoter activity interaction Z-score,[3]; [16],0.0628 ± 0.13
same,promoter activity interaction Z-score,[3]; [17],-0.00313 ± 0.016
same,promoter activity interaction Z-score,[3]; [18],-0.138 ± 0.18
same,promoter activity interaction Z-score,[3]; [19],0.204 ± 0.28
same,promoter activity interaction Z-score,[3]; [20],0.516 ± 0.39
same,promoter activity interaction Z-score,[3]; [21],-0.0638 ± 0.0022
same,promoter activity interaction Z-score,[3]; [22],0.0554 ± 0.19
same,promoter activity interaction Z-score,[3]; [23],0.622 ± 0.087
same,promoter activity interaction Z-score,[4]; [8],0.322 ± 0.069
same,promoter activity interaction Z-score,[4]; [9],0.511 ± 0.0093
same,promoter activity interaction Z-score,[4]; [10],0.571 ± 0.51
same,promoter activity interaction Z-score,[4]; [11],0.225 ± 0.49
same,promoter activity interaction Z-score,[4]; [12],0.195 ± 0.09
same,promoter activity interaction Z-score,[4]; [13],0.309 ± 0.31
same,promoter activity interaction Z-score,[4]; [14],0.788 ± 0.39
same,promoter activity interaction Z-score,[4]; [15],0.734 ± 0.24
same,promoter activity interaction Z-score,[4]; [16],0.0808 ± 0.21
same,promoter activity interaction Z-score,[4]; [17],-0.0711 ± 0.22
same,promoter activity interaction Z-score,[4]; [18],-0.121 ± 0.61
same,promoter activity interaction Z-score,[4]; [19],-0.221 ± 0.36
same,promoter activity interaction Z-score,[4]; [20],0.63 ± 0.055
same,promoter activity interaction Z-score,[4]; [21],0.332 ± 0.29
same,promoter activity interaction Z-score,[4]; [22],0.341 ± 0.29
same,promoter activity interaction Z-score,[4]; [23],0.406 ± 0.096
same,promoter activity interaction Z-score,[5]; [8],0.568 ± 0.58
same,promoter activity interaction Z-score,[5]; [9],1.11 ± 0.29
same,promoter activity interaction Z-score,[5]; [10],0.842 ± 0.094
same,promoter activity interaction Z-score,[5]; [11],0.694 ± 0.19
same,promoter activity interaction Z-score,[5]; [12],0.773 ± 0.055
same,promoter activity interaction Z-score,[5]; [13],1.1 ± 0.014
same,promoter activity interaction Z-score,[5]; [14],0.598 ± 0.34
same,promoter activity interaction Z-score,[5]; [15],0.773 ± 0.2
same,promoter activity interaction Z-score,[5]; [16],-0.0581 ± 0.17
same,promoter activity interaction Z-score,[5]; [17],0.148 ± 0.5
same,promoter activity interaction Z-score,[5]; [18],0.569 ± 0.13
same,promoter activity interaction Z-score,[5]; [19],0.0833 ± 0.58
same,promoter activity interaction Z-score,[5]; [20],0.0933 ± 0.09
same,promoter activity interaction Z-score,[5]; [21],0.0401 ± 0.093
same,promoter activity interaction Z-score,[5]; [22],-0.335 ± 0.55
same,promoter activity interaction Z-score,[5]; [23],0.0103 ± 0.36
same,promoter activity interaction Z-score,[6]; [8],0.0112 ± 0.045
same,promoter activity interaction Z-score,[6]; [9],-0.0857 ± 0.076
same,promoter activity interaction Z-score,[6]; [10],-0.0709 ± 0.072
same,promoter activity interaction Z-score,[6]; [11],0.0403 ± 0.38
same,promoter activity interaction Z-score,[6]; [12],-0.034 ± 0.11
same,promoter activity interaction Z-score,[6]; [13],0.0579 ± 0.018
same,promoter activity interaction Z-score,[6]; [14],-0.0043 ± 0.038
same,promoter activity interaction Z-score,[6]; [15],0.238 ± 0.052
same,promoter activity interaction Z-score,[6]; [16],-0.0963 ± 0.0079
same,promoter activity interaction Z-score,[6]; [17],-0.00367 ± 0.068
same,promoter activity interaction Z-score,[6]; [18],-0.169 ± 0.082
same,promoter activity interaction Z-score,[6]; [19],-0.175 ± 0.24
same,promoter activity interaction Z-score,[6]; [20],-0.134 ± 0.044
same,promoter activity interaction Z-score,[6]; [21],-0.1992 ± 0.0019
same,promoter activity interaction Z-score,[6]; [22],-0.22 ± 0.15
same,promoter activity interaction Z-score,[6]; [23],-0.0773 ± 0.035
same,promoter activity interaction Z-score,[7]; [8],0.801 ± 1.5
same,promoter activity interaction Z-score,[7]; [9],0.744 ± 0.49
same,promoter activity interaction Z-score,[7]; [10],-0.506 ± 0.39
same,promoter activity interaction Z-score,[7]; [11],-0.474 ± 0.23
same,promoter activity interaction Z-score,[7]; [12],-0.36 ± 0.35
same,promoter activity interaction Z-score,[7]; [13],0.821 ± 1.3
same,promoter activity interaction Z-score,[7]; [14],0.287 ± 0.068
same,promoter activity interaction Z-score,[7]; [15],2.02 ± 0.35
same,promoter activity interaction Z-score,[7]; [16],-0.246 ± 0.9
same,promoter activity interaction Z-score,[7]; [17],0.0426 ± 0.17
same,promoter activity interaction Z-score,[7]; [18],-0.244 ± 0.44
same,promoter activity interaction Z-score,[7]; [19],1.06 ± 0.6
same,promoter activity interaction Z-score,[7]; [20],-0.0345 ± 0.59
same,promoter activity interaction Z-score,[7]; [21],-0.841 ± 0.13
same,promoter activity interaction Z-score,[7]; [22],-1.12 ± 0.97
same,promoter activity interaction Z-score,[7]; [23],-0.0289 ± 0.16
